Results published in ChEMBL document CHEMBL3988442, “University of Dundee, Small-Polar-MMV Screening Library” (2021).
Where “and” joins values, the source holds several entries; their conditions need not be identical. Identical values can stand only once. About 290 (0.85%) of roughly 34,000 compounds showed an effect of 50% or more. For the sample, strong results were picked, then their nearest neighbours and some compounds at random.

System: Plasmodium falciparum
Experiment: Plasmodium falciparum sporozoite viability assay
Type: functional, organism-based
Design: scale not given: in the data most compounds retested in dose-response had high values

| SMILES | Percent Effect [%] | Percent Effect (10 mM as filed; unlikely as a test dose) |
| --- | --- | --- |
| COC(=O)CSCc1noc(-c2ccc(C)cc2)n1 | – | 97.51% and 95.63% |
| COc1cccc(-c2noc(C3CCN(Cc4cn(C)nc4C)C3)n2)c1 (stereo not drawn) | – | 82.7% and 74.22% and 69.73% |
| Cc1nc(COc2ccc(OC3CCCCNC3=O)cc2)oc1C (stereo not drawn) | – | 96.35% and 88.4% |
| Cn1c(C2CC2)nc2c1CCN(Cc1nc3ccccc3s1)C2 | – | 48.9% and 53.74% |
| O=C(O)C(F)(F)F.O=C(c1ccccc1)N1CCCC2(CCN2Cc2cccc(F)c2)C1 (stereo not drawn) | 4.203 | – |
| CNS(=O)(=O)c1ccc(C(=O)N2CCCCC2c2ccc(C)cc2)o1 (stereo not drawn) | -0.2417 | – |
| OCC1CCCN1c1cc(N2CCc3ccccc3C2)ncn1 (stereo not drawn) | 3.468 | – |
| CCN1CCN(CCCNc2ncccn2)CC1 | -11.01 | – |
| Cc1noc(CN(CCc2ccco2)Cc2cccc(C#N)c2)n1 | – | -11.78% and -9.281% |
| Cc1nc(C)n(C2CCCN(C(=O)c3csc(CC(C)C)n3)C2)n1 (stereo not drawn) | 0.06439 | – |
| Cc1ccnc(NC(=O)c2ccc(Cl)o2)c1 | – | 72.69% and 57.82% |
| Cc1nnc2n1CCN(CCOc1ccccc1)C2 | – | -26.14% and -25.56% and -5.728% |
| CSc1ccc(CNC2CCCc3c2cnn3C)cc1.Cl (stereo not drawn) | 2.328 | – |
| O=C(Cn1cc(Cl)cn1)Nc1ccc2c(c1)OCCCO2 | – | -49.11% and -46.89% |
| Cc1cc(NC(=O)CN(C)C2CCCN(c3cccnn3)C2)on1 (stereo not drawn) | 6.872 | – |
| O=S1(=O)CCC(N(Cc2nc(-c3ccccn3)no2)Cc2cccs2)C1 (stereo not drawn) | 22.13 | – |
| Cc1cnn(CC2CCCN2C(=O)c2ccccc2-n2cccn2)c1 (stereo not drawn) | 9.109 | – |
| CN(C)c1ncc(-c2ccc(C(N)=O)cc2)c(C2CNCCO2)n1 (stereo not drawn) | -5.327 | – |
| Cc1ccc(C2(C(=O)NCCCn3cccn3)CCOCC2)cc1 | – | -25.15% and -19.39% |
| O=C(Nc1cc(C2CCOCC2)[nH]n1)c1cc[nH]n1 | -6.094 | – |
| CCCOc1cccc(OCc2ccon2)c1 | -14.79 | – |
| O=C(NCCCO)c1cnc(-c2ccccc2)nc1O | -8.71 | – |
| CC(Cc1ccsc1)NC(=O)c1cc(N2CCNC2=O)ccc1F (stereo not drawn) | – | 74.24% and 61.84% |
| Cn1cc(C(=O)N2C[C@@H]3CN(S(C)(=O)=O)CCO[C@@H]3C2)cn1 | -2.6 | – |

| SMILES | Percent Effect [%] | Percent Effect (10 mM as filed; unlikely as a test dose) |
| --- | --- | --- |
| CCCNCc1ccc(OCc2ccc3c(c2)OCCO3)cc1.Cl | – | -30.54% and -21.42% |
| CN(C)CC1CSCCCN1C(=O)c1ccc(-c2ccccc2)cc1 (stereo not drawn) | 11.37 | – |
| CN(Cc1noc(C2CC2)n1)C1CCN(CC(=O)N2CCOCC2)C1 (stereo not drawn) | 4.316 | – |
| O=C(CCn1cc(Cl)cn1)Nc1ccc2c(c1)OCCO2 | – | 65.57% and 50.96% |
| CCn1c(N)nc2cc(C(=O)NCc3ccccc3Cl)cnc21 | – | -6% and 9.799% and 1.435% |
| Cc1ccc(NC(=O)CSCc2cccnc2)nc1 | – | -29.55% and -38.68% |
| O=C(Nc1ccc(Cl)cn1)c1nn(C2CCS(=O)(=O)C2)c2c1CCCC2 (stereo not drawn) | – | 72.26% and 68.39% |
| COCCN(C)C(=O)Nc1cc2c(cc1SC)OCCO2 | – | -20.76% and -19.13% |
| CN1CCN(C(=O)[C@H]2CC[C@@H]3[C@@H](CCN3Cc3nccs3)O2)CC1 | -3.61 | – |
| O[C@H]1CN(CCCOc2ccccc2F)CC[C@@]12CCCO2 | 14 | – |
| Cc1ccc(CN2Cc3nccn3CC(Cn3cccn3)C2)s1.O=C(O)C(F)(F)F (stereo not drawn) | 14.89 | – |
| COc1ccc(C(C(=O)O)N2CCC(Cn3cccn3)CC2)cc1F (stereo not drawn) | – | -7.781% and -11.29% |
| NC(=O)C1CN(c2ccc3cc(Br)ccc3n2)CCO1 (stereo not drawn) | – | 80.55% and 85.86% |
| CCOc1ccc(Cl)cc1CCNC(=O)Cn1nc(C)ccc1=O | -8.218 | – |
| Cc1cnn(CCNCc2nnc(C3CC3)o2)c1 | 9.956 | – |
| CCC(=O)N1CCC2(CC1)CNC(=O)c1cc(C)ccc1O2 | 7.401 | – |
| Cc1nc2ccccc2nc1CN1CCOC(Cn2cccn2)C1 (stereo not drawn) | 6.321 | – |
| CCc1ccc(-c2cc(C(F)(F)F)nc(N3CCC(N)CC3)n2)cc1 | – | 67.54% and 55.39% |
| Cc1cccc(CN2C[C@@H]3[C@@H](C(=O)NCC(C)C)CCS(=O)(=O)[C@@H]3C2)c1.O=C(O)C(F)(F)F | 5.351 | – |
| CN(Cc1ccoc1)c1ccc(-c2nccn2C)nn1 | – | -6.958% and -8.789% |
| COCC(=O)N1CC[C@@H]2O[C@H](COCc3ccncc3)CC[C@@H]21.O=C(O)C(F)(F)F | -3.886 | – |
| Cc1cnccc1-n1nc(C(C)C)nc1CS(C)(=O)=O | – | 82.57% and 75% |
| COCCN(Cc1cccc(C#N)c1)Cc1nc(C)no1 | – | 48.82% and 52.01% |
| COc1cc(CCC(=O)N2CCC(c3cc4ncc(C)nc4[nH]3)C2)on1 (stereo not drawn) | 3.144 | – |

| SMILES | Percent Effect [%] | Percent Effect (10 mM as filed; unlikely as a test dose) |
| --- | --- | --- |
| O=C(NCCc1ccccn1)Nc1cc(C(F)(F)F)c[nH]c1=O | 1.519 | – |
| Cc1noc(C)c1C(=O)N1C[C@@H]2CN(Cc3cccnc3)CCO[C@@H]2C1 | -15.82 | – |
| Cc1nccn1C1CCCN(C(=O)Cc2cn3ccccc3n2)C1 (stereo not drawn) | 3.916 | – |
| Cc1cccc(CNC2CCCc3c2cnn3C)c1.Cl (stereo not drawn) | -1.28 | – |
| CC(=O)N1CCN(C(=O)Nc2cnc3c(cnn3C(C)C)c2)CC1 | 25.32 | – |
| Cc1ccc(Nc2nccc(C3CCN(CC(N)=O)C3)n2)nc1 (stereo not drawn) | – | 101.9% and 103.5% and 87.92% |
| O=C(O)CCNC(=O)N1CCc2c([nH]c3ccc(Cl)cc23)C1 | – | -34.22% and -28.29% |
| CC(C)c1nc2c(n1C)CCN(Cc1nc(-c3ccsc3)no1)C2 | – | 73.25% and 58.56% and 70.51% |
| CN1CCC(c2cnc(NCc3nccn3C)cn2)CC1 | – | 45.14% and 64.85% and 67.7% |
| CCc1cc(C(=O)N2CCc3nc4c(C)csc4c(=O)n3CC2)on1 | -3.013 | – |
| COc1ccc(OCCc2cc(C3CNCCO3)nn2C)cc1 (stereo not drawn) | 0.06458 | – |
| N#Cc1ccc(NCCC(=O)N2CCCc3ccccc32)nc1 | -11.08 | – |
| Cc1ccc(C(O)CN2CCN(Cc3nccn3C)CC2)cc1C (stereo not drawn) | 1.122 | – |
| CC(NCc1ccccc1Cl)c1ccc2[nH]c(=O)[nH]c2c1 (stereo not drawn) | 4.238 | – |
| Cc1cnccc1CN1Cc2ccccc2O[C@]2(CC[C@H](CO)CC2)C1 | 13.72 | – |
| Cc1n[nH]c(C(=O)NCc2ccnc(OCC(F)(F)F)c2)c1Br | -2.803 | – |
| CC(C)OC(=O)N1CCC(Cc2ccc(C(=O)O)cc2)C1 (stereo not drawn) | 5.074 | – |
| Cc1[nH]/c(=N\C(=O)c2csc(NC3CCCC3)n2)sc1C | – | 52.39% and 34.41% |
| Cc1cccc(-c2noc(CN3CCc4c(ncn4C4CC4)C3)n2)c1 | – | 39.81% and 43.38% |
| COc1ccc(NC(=O)c2cnc(C3CCN(C)CC3)nc2C)cc1 | -1.219 | – |
| CC(C)(CO)Nc1ccc(-c2nc(-c3ccccc3F)no2)cn1 | – | 13.89% and 24.65% |
| CC(C)CN(C)Cc1nc2c(cnn2C)c(=O)[nH]1 | 7.587 | – |
| COc1ccc(-c2cnc(N(C)C)nc2C2CNCCO2)cc1.Cl (stereo not drawn) | 3.932 | – |
| OC(COCc1ccc2c(c1)OCO2)CN1CC(n2cccn2)C1 (stereo not drawn) | 13.47 | – |

| SMILES | Percent Effect [%] | Percent Effect (10 mM as filed; unlikely as a test dose) |
| --- | --- | --- |
| Cc1ccncc1CN1CCOCC1c1[nH]ncc1C (stereo not drawn) | -4.491 | – |
| COc1cc(CNCC(C)O)cc(Cl)c1OCc1ccc(C)cc1.Cl (stereo not drawn) | -5.385 | – |
| CC(=O)Nc1nc(C(=O)NCc2ccc(N3CCOC(C)C3)nc2)cs1 (stereo not drawn) | 13.32 | – |
| CCC1=N[C@@]2(CC[C@@H]3CN(Cc4ccc(Cl)cc4)C[C@@H]32)C(=O)N1C.O=C(O)C(F)(F)F | -5.486 | – |
| c1ccc2sc(N3CCC4(CCCN4Cc4ncc[nH]4)CC3)nc2c1 | – | 21.32% and 38.1% |
| Cc1ccn(CCC(=O)N2CCCC(Cc3cccnc3)C2)n1 (stereo not drawn) | 1.172 | – |
| O=C(O)C(F)(F)F.O=C(O)C(F)(F)F.c1cncc(C2COC3(CCN(Cc4cccs4)CC3)C2)c1 (stereo not drawn) | -1.667 | – |
| Cc1nn(C)cc1CN(C)Cc1cc2c(cc1OC(F)F)OCO2 | 5.075 | – |
| CCCC(=O)N1CCCC(c2ccccn2)C1 (stereo not drawn) | -4.87 | – |
| c1cncc(OCc2nc(C3CC3)nn2-c2ccc3c(c2)OCCO3)c1 | – | 74.85% and 76.98% |
| O=C(N[C@@H]1CC[C@@H](N2CCCC2)[C@@H]1O)c1cc2ccccc2[nH]1 | 4.476 | – |
| CCn1c(N)nc2cc(C(=O)NCCc3nnc(C)s3)cnc21 | – | -8.165% and -11.66% |
| Cc1cccc(CN2CCC(c3csc4nccn34)CC2)n1.O=CO | 3.885 | – |
| COCc1cnc2n1CCN(C(=O)c1ocnc1C)C2C (stereo not drawn) | 4.866 | – |
| CC(CNC(=O)c1cc(N2CCNC2=O)ccc1F)c1ccccc1 (stereo not drawn) | – | 35.08% and 63.14% |
| Cc1nn(C)cc1-c1cc(C(=O)NCC(C)(C)c2cccc(F)c2)n[nH]1 | -0.9712 | – |
| CC(C)N1c2sc(-c3ccsc3)nc2CC1C(=O)NC1CC1 (stereo not drawn) | – | 76.28% and 81.46% |
| O=C(NCC1CCCO1)c1nc2c(s1)CCCN2C(=O)C1CC1 (stereo not drawn) | -5.565 | – |
| O=C(O)C1CCN(c2ccc(Sc3ccc(Br)cc3)nn2)CC1 | – | -3.247% and -5.657% |
| OCC1CCCN1c1cc(NCCc2ccccn2)ncn1 (stereo not drawn) | – | 91.05% and 79.59% |
| Cc1nn(C)c(Cl)c1C1CCCN1C(=O)c1cnn(C)c1C1CC1 (stereo not drawn) | 4.376 | – |
